Assay results: the supplement of paper PMC8728848
This is one part of a sample in which the strongest signals are shown more often than they occur.

Assays:
Assay in all cases: glycan array binding signal (z-score within array); higher = stronger binding
Details in all cases: glycan notation: IUPAC condensed, linker removed
[1] = molecular target: Fuc(a1-2)Gal(b1-4)GlcNAc(b1-3)Gal(b1-4)GlcNAc
Procedure, shortened: (§1)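 From the Consortium for Functional Glycomics database, 3228 arrays were curated, keeping only those whose protein sequence was available. Binding is given as a within-array Z-score averaged across arrays sharing a protein sequence and across linkers. Negative Z-scores can be read as non-binding.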

[2] = molecular target: Fuc(a1-2)Gal(b1-4)GlcNAc(b1-3)Gal(b1-4)GlcNAc(b1-3)Gal(b1-4)GlcNAc
Procedure, shortened: as §1

Fuc(a1-2)[Gal(a1-3)]Gal = molecular target: Fuc(a1-2)[Gal(a1-3)]Gal
Procedure, shortened: as §1

[3] = molecular target: Fuc(a1-3)[Gal(b1-4)]GlcNAc(b1-3)Gal(b1-3)[Fuc(a1-4)]GlcNAc
Procedure, shortened: as §1

[4] = molecular target: Fuc(a1-3)[GalNAc(b1-4)]GlcNAc
Procedure, shortened: as §1

Gal(a1-3)Gal(b1-4)Glc = molecular target: Gal(a1-3)Gal(b1-4)Glc
Procedure, shortened: as §1

Gal(a1-3)GalNAc = molecular target: Gal(a1-3)GalNAc
Procedure, shortened: as §1

[5] = molecular target: Gal(b1-3)GalNAc(b1-4)[Neu5Ac(a2-3)]Gal(b1-4)Glc
Procedure, shortened: as §1

[6] = molecular target: Gal(b1-4)GlcNAc(b1-6)GalNAc
Procedure, shortened: as §1

Gal3S(b1-3)GlcNAc = molecular target: Gal3S(b1-3)GlcNAc
Procedure, shortened: as §1

[7] = molecular target: GalNAc(b1-3)Gal(a1-4)Gal(b1-4)GlcNAc
Procedure, shortened: as §1

[8] = molecular target: GlcNAc(b1-3)Gal(b1-3)GalNAc
Procedure, shortened: as §1

[9] = molecular target: GlcNAc(b1-3)Gal(b1-4)GlcNAc
Procedure, shortened: as §1

[10] = molecular target: GlcNAc(b1-3)[GlcNAc(b1-4)][GlcNAc(b1-6)]GlcNAc
Procedure, shortened: as §1

Kdn(a2-3)Gal(b1-3)GlcNAc = molecular target: Kdn(a2-3)Gal(b1-3)GlcNAc
Procedure, shortened: as §1

[11] = molecular target: Man(a1-2)Man(a1-3)[Man(a1-2)Man(a1-6)]Man
Procedure, shortened: as §1

[12] = molecular target: Man(a1-2)Man(a1-3)[Man(a1-2)Man(a1-6)]Man(a1-6)[Man(a1-2)Man(a1-2)Man(a1-3)]Man(b1-4)GlcNAc(b1-4)GlcNAc
Procedure, shortened: as §1

[13] = molecular target: Man(a1-3)[Man(a1-6)]Man(a1-6)[Man(a1-3)]Man(b1-4)GlcNAc(b1-4)GlcNAc
Procedure, shortened: as §1

[14] = molecular target: Man(a1-3)[Man(a1-6)]Man(b1-4)GlcNAc(b1-4)GlcNAc
Procedure, shortened: as §1

[15] = molecular target: Neu5Ac(a2-3)Gal(b1-3)GalNAc(b1-4)[Neu5Ac(a2-3)]Gal(b1-4)Glc
Procedure, shortened: as §1

[16] = molecular target: Neu5Ac(a2-3)[Neu5Ac(a2-6)]GalNAc
Procedure, shortened: as §1

Neu5Ac(a2-6)GalNAc = molecular target: Neu5Ac(a2-6)GalNAc
Procedure, shortened: as §1

[17] = molecular target: Neu5Ac(a2-8)Neu5Ac(a2-8)Neu5Ac
Procedure, shortened: as §1

[18] = molecular target: Neu5Ac(a2-8)Neu5Ac(a2-8)Neu5Ac(a2-3)[GalNAc(b1-4)]Gal(b1-4)Glc
Procedure, shortened: as §1

[19] = molecular target: Neu5Ac(a2-8)Neu5Ac(a2-8)Neu5Ac(a2-8)Neu5Ac(a2-3)[GalNAc(b1-4)]Gal(b1-4)Glc
Procedure, shortened: as §1

[20] = molecular target: Neu5Gc(a2-3)Gal(b1-4)GlcNAc
Procedure, shortened: as §1

B1: SrpA (Streptococcus sanguis) (protein)
chain: SSKSESTVNSQSASSETNRSSTNNGSTSSSSETARVRKRRATDTTPPTITVPSDIIAYRGEEFEFYFEITDDSGQVKNIELSTFGKPLGLNWLEYSEDNFNVPGNATSDNPLRVRVHGTVPLNEPIPADKNRAQFTRTIRAWDAAGNVSSNITFVIKYRAQTDKYNPADPTITYVDRLSSLSPSEKNAVEAAVRAANPQIPAAARITVSANGTVTITYPDSSTDTITANRVVKDLASSRSALT
In the case of B1, the “glycan array binding signal (z-score)” value [1] is reported as -0.109, the “glycan array binding signal (z-score)” value [2] is reported as 2.25 and the “glycan array binding signal (z-score)” value (Fuc(a1-2)[Gal(a1-3)]Gal) is reported as 0.762. The “glycan array binding signal (z-score)” value [3] was -0.157, the “glycan array binding signal (z-score)” value [4] was -0.159 and the “glycan array binding signal (z-score)” value (Gal(a1-3)Gal(b1-4)Glc) was 0.291. The “glycan array binding signal (z-score)” value (Gal(a1-3)GalNAc) was -0.317, the “glycan array binding signal (z-score)” value [5] was -0.532 and the “glycan array binding signal (z-score)” value [6] was -0.04. For the same binder, the “glycan array binding signal (z-score)” value (Gal3S(b1-3)GlcNAc) was 0.646, the “glycan array binding signal (z-score)” value [7] was -0.265 and the “glycan array binding signal (z-score)” value [8] was 1.6. The “glycan array binding signal (z-score)” value [9] was -0.543, the “glycan array binding signal (z-score)” value [10] was -0.657 and the “glycan array binding signal (z-score)” value (Kdn(a2-3)Gal(b1-3)GlcNAc) was 0.272. The “glycan array binding signal (z-score)” value [11] was -0.848, the “glycan array binding signal (z-score)” value [12] was -0.332 and the “glycan array binding signal (z-score)” value [13] was 1.57. For the same binder, the “glycan array binding signal (z-score)” value [14] was -0.474, the “glycan array binding signal (z-score)” value [15] was -0.383 and the “glycan array binding signal (z-score)” value [16] was -0.566. The “glycan array binding signal (z-score)” value (Neu5Ac(a2-6)GalNAc) was 5.01, the “glycan array binding signal (z-score)” value [17] was -0.629 and the “glycan array binding signal (z-score)” value [18] was -0.901. The “glycan array binding signal (z-score)” value [19] was 2.24 and the “glycan array binding signal (z-score)” value [20] was -0.45.
